Test results taken from PubChem BioAssay AID1159580 (chemical genetic matrix, 2015).
About 2,000 (36%) of roughly 5,500 compounds were called active. Inconclusive results (about 18%) are left out. Rule as the data show it: active = normalized growth mostly below about 0.91 (no sharp cut-off); inconclusive = no clear call, values can overlap the other calls; inactive = mostly above about 0.92. The list shows a part of the results.

Assay: chemical genetic growth profiling, strain panel (AID 1159580);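 also: tested at 20 µM; growth read once vehicle control cultures reached saturation at 30 °C; 1 = growth at the plate median or of vehicle wells; lower values mean less growth of the strain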
Details: S. cerevisiae deletion strains, growth OD

Measured: normalized growth

NC(C(=O)O)c1cc(=O)[nH]o1 (centres undefined)
inactive: locus YAL013W, strain DEP1, active compounds read low 1.02 | locus YAL040C, strain CLN3, active compounds read low 1.01 | locus YCL061C, strain MRC1 (second series), active compounds read low 1 | locus YDR150W, strain NUM1, active compounds read low 1 | locus YDR363W, strain ESC2, active compounds read low 1.04 | locus YER002W, strain NOP16, active compounds read low 1.01 | locus YGR229C, strain SMI1, active compounds read low 1.04 | locus YMR263W, strain SAP30, active compounds read low 1 | locus YMR307W, strain GAS1, active compounds read low 1.01 | locus YNL153C, strain GIM3, active compounds read low 1.04 | locus YNL175C, strain NOP13, active compounds read low 1.02 | locus YNL197C, strain WHI3, active compounds read low 0.999 | locus YNL224C, strain SQS1, active compounds read low 0.996 | locus YOR083W, strain WHI5 (second series), active compounds read low 1.01
